In PubChem BioAssay (Tox21):
Where “and” joins values, the source holds several entries; their conditions need not be identical. Equal values may be shown once. Results filed as inconclusive are left out. Calls of active or inactive are those of the source. Calls follow the shape of the dose curve; as a rule, active = well fitted activation curve with a large enough effect in the repeat runs; inconclusive = weak or mixed curves; inactive = flat fitted curve, though single readings scatter.

test: A CellTox Green Cytotoxicity Assay to monitor cytotoxicity in HEK293 cells - 40 hour (AID 1224871); conditions: CellTox Green fluorescence; series mostly up to 76.8 µM; cytotoxicity increase: at the top concentration; also: nearly all actives have a fitted effect of over 45% in size
Description: National Center for Advancing Translational Sciences [NCATS]
NIH Chemical Genomics Center [NCGC]
U.S. Environmental Protection Agency [EPA]
National Institutes of Environmental Health Sciences [NIEHS]
National Toxicology Program [NTP]
Cell-based models are critical for drug discovery. Determining the natural cytotoxic effects resulting from test compounds is an essential research activity. A CellTox Green Cytotoxicity Assay to monitor cytotoxicity in real time of continues cell culture during 40 hours of the compound treatment was used to screen Tox21 10K library compounds in Hek293 cells. CellTox Green Cytotoxicity Assay is a nonlytic, homogeneous, biofluorescent method to measure cytotoxicity in cell culture after experimental manipulation. The assay system uses a proprietary asymmetric cyanine dye that is excluded from viable cells but preferentially stains the dead cell's DNA. […] Viable cells produce no appreciable increases in fluorescence. Therefore, the fluorescence signal produced by the binding interaction with dead cell DNA is proportional to cytotoxicity.
The mixture of Hek293 cell suspension and reagents were dispensed at 600cells/6 ul/well in 1536-well tissue culture treated black solid bottom plates using a Multidrop dispenser. After the assay plates were incubated at a 37 C/5% CO2 incubator for 5 hours, 23 nL of compounds dissolved in DMSO, positive and negative controls was transferred to the assay plate by a pintool work station. The plates were incubated at 37 C for 40 hours. The fluorescence intensity were measured at 0h, 8h, 16h, 24h, 32h and 40h time points using ViewLux plate reader during compound treatment.
% is scaled to controls: 0 for no effect and ±100 for the full control effect; potency is read from the fitted curve at half-maximal effect.

| Structure (SMILES) | cytotoxicity increase | Potency |
| --- | --- | --- |
| CCOP(=O)(O)C(N)=O | 2.3% (inactive) |  |
| CCCCCCCCCCCC[N+](C)(C)CCOc1ccccc1 |  | 19.5 µM (active) and 23.9 µM (active) |
| COC1=CC(=O)O[C@@H](/C=C/c2ccc3c(c2)OCO3)C1 | -7.61% (inactive) |  |
| O=C=NC1CCCCC1 | 2.14% (inactive) |  |
| C=CCc1ccc(OC(=O)Cc2ccccc2)c(OC)c1 | -4.12% (inactive) |  |
| COc1ccc2c(c1OC)C(=O)O[C@H]2[C@@H]1c2cc3c(cc2CCN1C)OCO3 | 5.02% [at 35.3 µM] (inactive) |  |
| CN1CC[C@]23c4c5ccc(O)c4O[C@H]2[C@@H](O)CC[C@H]3[C@H]1C5 | -10.8% (inactive) |  |
| Cc1ccccc1 | -10.1% (inactive) |  |
| COc1cc(CC#N)cc(OC)c1OC | -5.98% [at 35.3 µM] (inactive) |  |
| CCN(C(C)=O)c1cccc(-c2ccnc3c(C#N)cnn23)c1 | -6.36% [at 35.3 µM] (inactive) |  |
| O=C(Cc1ccccc1)c1ccccc1 | 8.63% (inactive) |  |
| N#CC(C#N)=C(C#N)C#N | -2.92% (inactive) |  |
| Cc1ccc(N)c(C)c1 |  | inactive |
| Cc1cnc(C2=NC(C)(C(C)C)C(=O)N2)c(C(=O)O)c1 (stereo not given) | -7.19% (inactive) |  |
| COC(=O)Cc1ccccc1 | -10.5% (inactive) |  |
| CCOC(C(=O)OCCN(C)C)(c1ccccc1)c1ccccc1 | 1.07% [at 35.3 µM] (inactive) |  |
| [Cl-].[Cl-].[Hg+2] |  | 21.8 µM (active) and 3.89 µM (active) |
| CCCCCl | -7.67% (inactive) |  |
| COc1ccc(C(O)(c2cncnc2)C2CC2)cc1 (stereo not given) | -25.4% (inactive) |  |
| CC1(C)CC(=O)CC(C)(C)N1[O] | -6.28% (inactive) |  |

| Structure (SMILES) | cytotoxicity increase | Potency |
| --- | --- | --- |
| C=CC(C)(CCC=C(C)C)OC(=O)c1ccccc1N (stereo not given) | -2.54% (inactive) |  |
| CC(CC(C(N)=O)(c1ccccc1)c1ccccc1)N(C)C (stereo not given) | 9.21% [at 35.3 µM] (inactive) |  |
| Nc1ccccc1C(=O)OCCc1ccccc1 |  | 21.9 µM (active) |
| C#C[C@]1(O)CC[C@H]2[C@@H]3CCC4=CC(=O)CCC4=C3C=C[C@@]21CC | 12.3% [at 35.3 µM] (inactive) |  |
| CCCCC1C(=O)NC(=O)N(C2CCCCC2)C1=O (stereo not given) | 1.06% [at 35.3 µM] (inactive) |  |
| CCCCC#N | -2.95% (inactive) |  |
| CN(C)c1ccc(N=O)cc1 |  | 11 µM (active) and 19.5 µM (active) |
| CC(C)(C)OOC(C)(C)CCC(C)(C)OOC(C)(C)C | -11.8% (inactive) |  |
| CCc1cnc(C2=NC(C)(C(C)C)C(=O)N2)c(C(=O)O)c1 (stereo not given) |  | inactive |
| CC(Cl)C(=O)O (stereo not given) | 8.44% (inactive) |  |
| O=S(=O)(Cl)Cl | -1.9% (inactive) |  |
| CC(C)C1(C)N=C(c2ncccc2C(=O)O)NC1=O (stereo not given) | 0.73% (inactive) |  |
| COc1cc(C[C@@H](C)N)c(OC)cc1Br | -9.77% (inactive) |  |
| CCC(C)(C)c1ccc(O)c(C(C)(C)CC)c1 |  | 43.2 µM (active) and 15.5 µM (active) |
| CCNC(=O)NC(=O)/C(C#N)=N/OC | -4.92% (inactive) |  |
| CN1C(=O)CN=C(c2ccccc2)c2cc([N+](=O)[O-])ccc21 | -5.3% [at 35.3 µM] (inactive) |  |
| CCCC(C)(COC(N)=O)COC(=O)NC(C)C (stereo not given) |  | inactive |
| O=C1NC(=O)C(=O)C(=O)N1 | -9.37% (inactive) |  |
| CON(C)C(=O)Nc1ccc(Cl)cc1 | -5.25% (inactive) |  |
| O=C1CC[C@@]2(O)[C@H]3Cc4ccc(O)c5c4[C@@]2(CCN3CC2CC2)[C@H]1O5 | -17.3% [at 35.3 µM] (inactive) |  |
